Compound activity deposited in PubChem by Broad Institute.
The list is not random: actives were taken first. Their share in the collection is about 2.8%.
dFosB act: activators of delta FosB homodimer, primary screen, biochemical, fluorescence polarization, TAMRA-CDK5 oligo, single point; Protein FosB (Mus musculus), P13346; purified delta FosB; percent of positive-control signal above neutral wells; activation, % at 25 µM; 340,000 compounds, 0.99% hits;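 active = mean activation above about 17%, with every replicate also reaching it, limit read from the data, passing the limit was not always enough; inconclusive = only one of the two conditions met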
SIRT5 block: SIRT5 desuccinylase inhibitors, primary screen, biochemical, fluorescence imaging, single point, set 5. NAD-dependent protein deacylase sirtuin-5, mitochondrial (Homo sapiens), Q9NXA8. Purified SirT5, succinyl-peptide AMC, trypsin-coupled fluorescence. inhibition, % at 15 µM. 330,000 compounds, 1.1% hits. AID 652115, 2013; in the data active = inhibition above about 15%; inconclusive = no clear call, values can overlap the other calls
PvdQ inh: P. aeruginosa PvdQ acylase inhibitors, primary screen, biochemical, fluorescence, plate reader and imaging, single point | purified PvdQ acylase | 340,000 compounds, 0.063% hits | inhibition, % at 10 µM | PvdQ acylase [Pseudomonas aeruginosa LESB58] | AID 488965, 2010; in the data active = inhibition above about 30%, passing the limit was not always enough; inconclusive = no clear call, values can overlap the other calls;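 note: 0% = vehicle neutral wells and 100% = reference inhibitor wells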
PglD DTNB: C. jejuni PglD acetyltransferase inhibitors, primary screen, biochemical, DTNB colorimetric, single point; UDP-N-acetylbacillosamine N-acetyltransferase PglD (Campylobacter jejuni); purified PglD enzyme, DTNB colorimetric CoA detection; 360,000 compounds, 0.098% hits; inhibition, % at 12.5 µM; AID 602405, 2012; in the data active = inhibition above about 16%, passing the limit was not always enough; inconclusive = no clear call, values can overlap the other calls
FGF22 binding: binders of human FGF22 protein, primary screen, FGF22 synaptogenesis inhibitor project, biophysical, thermal shift, single point | recombinant FGF22 thermal shift, SYPRO orange fluorescence; percent of sucrose octasulfate shift, DMSO zero | AID 651658, 2012 | Fibroblast growth factor 22 (Homo sapiens), Q9HCT0 | activity (Tm shift, normalised), % at 9.99 µM | 340,000 compounds, 1.5% hits;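 active = mean Tm shift, scaled 0 neutral to 100 positive control, at about 1.3% or above, every replicate too, limit read from the data; inconclusive = no clear call, values can overlap the other calls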
CDK5 p35 inh: inhibitors of human CDK5/p35 kinase, primary screen, biochemical, single concentration; Cyclin-dependent kinase 5 (Homo sapiens) + Cyclin-dependent kinase 5 activator 1 (Homo …; Recombinant CDK5/p35, ADP-Glo luminescence, 60 min; inhibition, % at 10 µM; 330,000 compounds, 0.01% hits; AID 488839, 2010;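 active = highest replicate inhibition of at least 50% and at least 75% of replicates reaching 50%; inconclusive = only one of the two criteria met; inactive = both criteria failed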;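 note: plate controls were DMSO neutral control for no effect and GW8510 at 10 µM for full effect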
Target sequence (Q00535 whole entry, looked up): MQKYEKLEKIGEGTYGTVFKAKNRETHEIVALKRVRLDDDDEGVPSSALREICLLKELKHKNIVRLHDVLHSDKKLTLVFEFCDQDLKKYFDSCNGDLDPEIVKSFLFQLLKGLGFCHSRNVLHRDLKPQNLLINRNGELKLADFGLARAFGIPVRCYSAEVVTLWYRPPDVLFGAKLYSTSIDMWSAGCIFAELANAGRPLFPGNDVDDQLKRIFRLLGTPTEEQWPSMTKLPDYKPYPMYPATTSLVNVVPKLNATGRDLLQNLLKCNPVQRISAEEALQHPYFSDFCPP
Target sequence (Q15078 whole entry, looked up): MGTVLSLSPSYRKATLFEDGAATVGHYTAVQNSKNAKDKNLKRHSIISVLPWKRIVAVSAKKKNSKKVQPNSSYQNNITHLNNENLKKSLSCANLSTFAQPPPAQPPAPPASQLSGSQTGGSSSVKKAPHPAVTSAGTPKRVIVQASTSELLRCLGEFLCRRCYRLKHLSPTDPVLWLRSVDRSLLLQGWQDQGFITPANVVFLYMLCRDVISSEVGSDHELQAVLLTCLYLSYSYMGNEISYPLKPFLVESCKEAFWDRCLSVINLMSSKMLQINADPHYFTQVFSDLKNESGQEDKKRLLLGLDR
* = called active by the depositor; ? = inconclusive; nt = not tested or not shown.

SMILES	dFosB act	SIRT5 block	PvdQ inh	PglD DTNB	FGF22 binding	CDK5 p35 inh
CC(C)(C)N1NC2(CCCCC2)NC1=S	2	0	-10	-2	43*	2
Cc1noc(C)c1NC(=O)N(C)C[C@H]1OCCCC[C@@H](C)Oc2ccc(NC(=O)Nc3ccccc3)cc2C(=O)N([C@H](C)CO)C[C@@H]1C	nt	nt	nt	0	0	nt
COc1ccc2c3c([nH]c2c1)[C@@H](CO)N(C(=O)c1ccccc1)CC31CN(C(=O)NC(C)C)C1	nt	nt	nt	nt	0	nt
CCOc1ccccc1NC(=O)c1nc(-c2ccccc2)oc1C	-7	-2	-8	nt	43*	0
CCn1ncc(Br)c1C(=O)Nc1ccccc1OC	-7	-1	-9	nt	44*	-1
COc1cccc(/C=N/NC(=O)c2ccccc2)c1OS(=O)(=O)c1ccccc1	-6	1	-9	nt	44*	-4
COc1ccc(NC(=O)N(C)C[C@@H]2OCCCC[C@@H](C)Oc3ccc(NS(=O)(=O)c4ccc(F)cc4)cc3C(=O)N([C@@H](C)CO)C[C@H]2C)cc1	nt	3	nt	-1	-1	nt
Clc1cncc(Cl)c1N/N=C/c1ccncc1	-22	2	-5	-4	0	52*
CC(C)CCSc1nc2c(c(=O)[nH]c(=O)n2C)n1CCCc1ccccc1	-9	-2	-5	-3	0	2
CCCc1c(C)[nH]c2ccc(C(=O)O)cc2c1=S	-10	26*	-8	4	0	-5
Cc1c(C(=O)N2CCOCC2)oc2ccccc12	1	16*	4	-1	0	0
Cc1ccccc1S(=O)(=O)N1CC(=O)N2[C@@H](CO)[C@@H](c3ccc(C#CCN(C)C)cc3)[C@@H]2C1	nt	-2	nt	nt	nt	nt
NNC(=O)c1sccc1OCc1cccc(C(F)(F)F)c1	-2	-5	-25	nt	0	-5
Cc1ccc(S(=O)(=O)Nc2ccc3c(c2)C(=O)N([C@H](C)CO)C[C@@H](C)[C@H](CN(C)S(=O)(=O)c2ccc(Cl)cc2)O3)cc1	nt	16*	nt	nt	nt	nt
COc1ccc(S(=O)(=O)N(C)C[C@@H]2Oc3ccc(NS(=O)(=O)c4ccc(C)cc4)cc3C(=O)N([C@H](C)CO)C[C@@H]2C)cc1	nt	12	nt	nt	-1	nt
CCNC(=S)N1CCN(CCN2C(=O)c3cccc4cccc(c34)C2=O)CC1	10	-3	3	5	0	1
C[C@@H](NC(=O)C[C@@H]1CC[C@H](NC(=O)Nc2ccc3c(c2)OCO3)[C@@H](CO)O1)c1ccccc1	nt	5	nt	2	0	nt
Cc1cccc(C)c1NC(=S)N(CCc1ccncc1)C(C)C	-4	16*	0	nt	0	0
CN(Cc1ccccc1)CC(O)CC(O)c1ccccc1 (stereo not drawn)	nt	-1	nt	-3	0	nt
C=CCOC(=O)[C@@H]1[C@H]2C(=O)O[C@H](c3ccccc3)[C@H](c3ccccc3)N2[C@H](c2ccc(OCCOC(=O)[C@@H]3C[C@@H]4C(=O)N[C@@H](Cc5ccccc5)C(=O)N4[C@@H]3c3ccc(O)cc3)cc2)[C@@]12C(=O)Nc1ccc(I)cc12	nt	19*	nt	1	0	nt
O=C(O)CCNC(=O)c1ccc(NC(=O)Cc2ccc(Cl)cc2)cc1	-9	26*	-17	nt	nt	-1
CN(C)C(=O)c1ccc(-c2ccc([C@H]3[C@H]4CN(C(=O)C5CCCCC5)CC(=O)N4[C@H]3CO)cc2)cc1	nt	-4	nt	nt	nt	nt
COc1ccc2nc(NC(=O)CSc3nnnn3C)sc2c1	-2	1	6	nt	43*	-1
C[C@@H](NC(=O)c1nc[nH]c1C(=O)N[C@H](C)c1ccccc1)c1ccccc1	-1	-5	-10	-3	0	1
Clc1ccc2nc3c4ccccc4cnn3c2c1	-47	0	33*	nt	43*	1
SMILES	dFosB act	SIRT5 block	PvdQ inh	PglD DTNB	FGF22 binding	CDK5 p35 inh
CCCC(=O)c1cc(F)c(N2CCN(CCC#N)CC2)cc1C	-7	nt	-2	-2	nt	-1
COCC(=O)Nc1ccc2c(c1)OC[C@H](C)N(CCC(F)(F)F)C[C@@H](C)[C@H](OC)CN(C)C2=O	nt	-2	nt	-1	nt	nt
O=C(C1CCCC1)N1CC2(C1)[C@@H](c1ccccc1)[C@@H](CO)N2Cc1nccs1	nt	1	nt	nt	nt	nt
CC1(C)CC(=O)C(CC(=O)Nc2cc(C(F)(F)F)ccc2Cl)C(=O)C1	-6	-3	12	nt	44*	-4
CN(C)c1ccc(C#Cc2ccc3cc(CCO)oc(=O)c3c2)cc1	-3	nt	-12	-7	nt	0
COC(=O)Cc1nnn2c1[C@H](C)[C@@H](OC)c1ccc(C(F)(F)F)cc1-2	nt	nt	nt	nt	0	nt
CC(OC(=O)C1=Cc2ccccc2OC1)C(=O)NCC1CCCO1 (stereo not drawn)	-15	12	-6	-4	1.9*	0
COc1ccc(/C=N/NC(=O)c2sc(C)nc2C)cc1	-1	5	0	nt	43*	1
C[C@@H]1CN([C@@H](C)CO)S(=O)(=O)c2ccc(C#Cc3ccncc3)cc2O[C@@H]1CN(C)S(=O)(=O)c1ccc(F)cc1	nt	-14	nt	0	0	nt
O=C1NC(=S)S/C1=C\C=C\c1ccc([N+](=O)[O-])o1	-11	25*	1	-7	0	5
O=C(NC(CC1CCCCC1)C(=O)O)c1ccccc1 (stereo not drawn)	8	-2	-3	2	44*	1
Cc1ccc(N=C2C(=O)Nc3ccc(Br)cc32)cc1	-6	15*	-9	3	0	1
CCCS(=O)(=O)N1CCN(C2Cc3ccccc3C2)CC1	-3	17*	-11	nt	0	-1
COc1cccc(-c2ccc([C@H]3[C@H]4CN(CC5CCOCC5)CCCCN4[C@H]3CO)cc2)c1	nt	-1	nt	-2	0	nt
COc1ccc(NC(=O)N(C)C[C@@H]2OCc3ccccc3-c3ccccc3C(=O)N([C@@H](C)CO)C[C@H]2C)cc1	nt	-2	nt	4	0	nt
CC(C)NC(=O)N(C)C[C@H]1OCCCC[C@H](C)Oc2ccc(NC(=O)CCCN(C)C)cc2C(=O)N([C@H](C)CO)C[C@@H]1C	nt	1	nt	2	1	nt
COc1ccccc1N1CCN(CC(=O)NCc2ccc(Cl)cc2)CC1	-5	-2	-6	1	0	0
